High-throughput results (PubChem)
HP1b chromo inh: inhibitors of HP1-beta chromodomain binding to methylated histone tails. AID 540317. Potency, µM (titrated, usually from 114 µM), hits mostly inhibitors. 390,000 tested, 0.56% active. P83916. AlphaScreen HP1-beta / biotin-H3K9me3 peptide binding; further: nearly all actives have a fitted effect of over 70% in size
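HP1-beta protein (50 nM final) preincubated 30 min at room temperature with biotinylated H3(1-18)K9me3 peptide (50 nM) in PBS pH 7.4, 0.01% Tween-20, then compound added for 30 min. AlphaScreen streptavidin donor/nickel chelate acceptor beads (10 ug/mL final), 30 min dark, luminescence read.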
JMJD2A Tudor: blocks the human JMJD2A Tudor domain. 390,000 tested, 4.4% active. Potency, µM (series often up to 114 µM), hits mostly inhibitors. AlphaScreen JMJD2A-Tudor / H3K4me3 peptide binding. O75164; further: nearly all actives have a fitted effect of over 50% in size
G9a inh: blocks human histone lysine methyltransferase G9a; 350,000 tested, 8.8% active; Potency, µM (highest dose often 102 µM), most hits filed as inhibitors; Q96KQ7; G9a H3K9 monomethylation, AlphaScreen, 2 h; further: nearly all actives have a fitted effect of over 75% in size
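AlphaScreen detection with an anti-monomethyl H3K9 antibody quantified product after a 2 h room-temperature reaction containing 500 nM biotinylated H3K9 peptide, 20 µM SAM and 20 nM enzyme, which had been preincubated 15 min with compound.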
BAZ2B inh: blocks human BAZ2B. Potency, µM (highest dose often 114 µM), actives largely listed as inhibitors. 360,000 tested, 4.4% active. AlphaScreen BAZ2B-H3K14Ac peptide displacement. AID 504333. Q9UIF8; further: nearly all actives have a fitted effect of over 60% in size
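AlphaScreen displacement of biotin-H3(5-23)K14Ac peptide (50 nM final) from BAZ2B (50 nM final) in PBS pH 7.4, 0.01% Tween-20; complex preformed 30 min RT, then compounds (top 110 uM) 30 min RT, beads 20 min dark.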
ALOX12 inh: blocks human arachidonate 12S-lipoxygenase. P18054. purified 12hLO, xylenol orange hydroperoxide absorbance. Potency, µM (highest dose often 108 µM), most hits filed as inhibitors. 580,000 tested, 1.1% active
Target sequence (P18054 whole entry, looked up): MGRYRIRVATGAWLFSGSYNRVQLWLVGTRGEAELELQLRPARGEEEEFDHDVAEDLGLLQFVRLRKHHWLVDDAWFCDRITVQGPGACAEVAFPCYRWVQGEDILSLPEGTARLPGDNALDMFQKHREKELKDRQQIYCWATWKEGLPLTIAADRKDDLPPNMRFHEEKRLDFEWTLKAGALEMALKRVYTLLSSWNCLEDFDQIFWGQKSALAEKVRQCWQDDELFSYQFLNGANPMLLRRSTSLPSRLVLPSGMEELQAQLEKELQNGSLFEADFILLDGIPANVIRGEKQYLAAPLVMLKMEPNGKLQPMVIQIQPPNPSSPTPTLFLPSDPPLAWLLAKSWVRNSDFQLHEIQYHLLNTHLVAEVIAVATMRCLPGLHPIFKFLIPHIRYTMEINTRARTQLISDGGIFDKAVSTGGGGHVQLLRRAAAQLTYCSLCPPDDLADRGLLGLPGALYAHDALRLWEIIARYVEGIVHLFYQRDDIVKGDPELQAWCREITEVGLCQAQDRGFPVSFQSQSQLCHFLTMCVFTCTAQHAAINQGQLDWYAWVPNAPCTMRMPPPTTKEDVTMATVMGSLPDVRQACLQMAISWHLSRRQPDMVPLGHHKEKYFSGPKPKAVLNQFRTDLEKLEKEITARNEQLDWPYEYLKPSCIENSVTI
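Hydroperoxide product was detected by ferrous iron/xylenol orange as the 573 to 405 nm absorbance ratio. Arachidonic acid at 40 uM (final) was turned over for 30 min at room temperature by 150 nM human 12hLO, pH 7.0 Hepes buffer, after 15 min compound preincubation.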
Sfp PPTase inh: Sfp phosphopantetheinyl transferase inhibition | Potency, µM, usual class: inhibitors | Biochemical Sfp PPTase activity, qHTS | 310,000 tested, 3.5% active;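 further: the enzyme is Sfp with the accession as filed and its product quenches rhodamine fluorescence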
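Buffer: 50 mM Hepes-Na pH 7.6, 10 mM MgCl2, 0.01% Nonidet P-40, 0.01% BSA. Enzyme 15 nM, pre-exposed to compound 15 min; substrates then added and fluorescence change tracked over 30 min.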
A number is an active result; i = inactive; ? = inconclusive; nt = no result given; [ ] = remark or other dose. Rows were chosen to be rich in hits. Some 8.7% of all compounds tested hit in one or more screens of this group. The call rests on the fitted dose curve; in most records, active means well fitted curve in the direction sought with a large enough effect; inconclusive means small, poorly fitted or top-dose-only effect, or another doubt; inactive means no such curve, though single readings can be large; an effect the other way counts as inactive or inconclusive.

SMILES	HP1b chromo inh	JMJD2A Tudor	G9a inh	BAZ2B inh	ALOX12 inh	Sfp PPTase inh
CCCCn1c(N)c(N(CCOC)C(=O)CSCc2c(C)noc2C)c(=O)[nH]c1=O	i	i	i	i	?	i
O=C1COc2ccc(C(=O)CSc3ccccc3C(=O)O)cc2N1	i	i	nt	i	i	i
CCOC(=O)c1c(C)[nH]c(C2=NNC(=Nc3ccccc3)SC2)c1C	?	?	45µM	i	i	40µM
CC(C)(C)C(=O)[C@@H]1[C@@H]2C(=O)N(c3ccc4c(c3)OCCO4)C(=O)[C@@H]2C2c3ccccc3C=CN21 (stereo partly drawn)	?	?	8.9µM	?	nt	i
Cc1cccc(-c2ccccc2N)c1	nt	nt	nt	nt	i	nt
CCCCNC(=S)N/N=C/c1ccccc1F	i	i	i	i	?	i
COc1cc(-c2noc(C3CCCN(S(=O)(=O)c4cccs4)C3)n2)ccc1OC(C)C (stereo not drawn)	nt	nt	nt	nt	i	nt
CCN(CC)CCN1C(=O)C(=O)/C(=C(/O)c2c(C)[nH]c(C(=O)OC)c2C)C1c1ccccc1 (stereo not drawn)	i	i	i[12.7 µM]	i	i	i
Fc1ccc(C2c3cccn3CCN2C(=S)Nc2cccc(F)c2)cc1 (stereo not drawn)	i	i	i	?	i	i
Cc1ncc(CO)c2c1Oc1nc(-c3ccccc3)nc(SCC(=O)N3CCOCC3)c1C2	i	i	32µM	i	i	i
O=C(O)c1ccc(N2CC3CC(C2)c2cccc(=O)n2C3)c(NC(=S)Nc2ccc(Cl)cc2Cl)c1 (stereo not drawn)	?	i	10µM	i	?	50µM
CN(C)CC(O)c1cc2n(n1)CCN(C(=O)CCc1ccc(=O)[nH]n1)C2 (stereo not drawn)	nt	nt	nt	nt	i	nt
N#Cc1ccsc1NC(=O)COc1ccc(-c2nnco2)cc1	i	i	39.8µM	i	i	i
COc1cc(OC)c(C2CC(=O)Nc3c(-c4ccccc4)nsc32)cc1OC (stereo not drawn)	nt	nt	nt	nt	i	nt
Clc1cccc(CN2CCCCCC2)c1	i	40µM	11µM	?	?	i
CCOC(=O)c1cc(-c2ccncc2)nc2ccccc12	nt	nt	nt	nt	i	nt
O=C(NC(=S)Nc1ccc2nc[nH]c2c1)c1ccccc1	i	i	50.1µM	i	i	i
O=C1CCCN1C1CCN(Cc2cccnc2)CC1	nt	nt	nt	nt	i	nt
CCN(CC)c1ccc(CNc2nc3ccccc3n2CC)cc1	?	?	31.6µM	44.7µM	i	i
S=C(Nc1cccnc1)NC1CC2CCC1C2 (stereo not drawn)	i	i	nt	70.8µM	i	i
O=S(=O)(CCN1CCCCC1)Oc1ccc(Cl)cc1Cl	i	i	?	i	i	i
COC(Cn1c2c(c3cc(C)ccc31)CCCC2NCc1ccccc1)OC (stereo not drawn)	i	?	45µM	40µM	i	i
COc1ccc(CNc2ncnc3c2CN(c2ccc(Cl)cc2)C(=O)N(C)C3)cc1	nt	nt	nt	nt	i	nt
COc1ccc(-c2csc(NC(=O)CN3C(=O)NC4(CCCC4)C3=O)n2)cc1OC	i	i	56µM	i	i	nt
Cc1ccc(S(=O)(=O)Nc2ccc(O)c3ncccc23)cc1	i	40µM	?	22µM	?	i
SMILES	HP1b chromo inh	JMJD2A Tudor	G9a inh	BAZ2B inh	ALOX12 inh	Sfp PPTase inh
Clc1ccc(Cl)c(-c2nn3c(Cn4cnc5ccccc54)nnc3s2)c1	i	i	nt	nt	i	nt
NS(=O)(=O)c1ccc(CCNC(=O)c2cc(-c3ccco3)nc3ccccc23)cc1	i	?	?	i	?	nt
CCOc1ccc2nc(NC(=O)CN3C(=O)NC4(CCCC4)C3=O)sc2c1	i	i	50.1µM	i	i	nt
Cc1ccc(C(CNC(=O)c2ccco2)N2CCC(C)CC2)o1 (stereo not drawn)	nt	nt	nt	nt	i	nt
COc1cccc(C(=O)NCCS(=O)(=O)N(C)C2CCCCC2)c1	i	i	22µM	i	i	nt
O=C(Nc1ccc(N2CCOCC2)c(S(=O)(=O)Nc2ccc(Cl)cc2)c1)c1ccc(=O)[nH]n1	i	?	nt	nt	?	nt
O=Cc1ccccc1Cl	nt	nt	nt	nt	i	nt
O=S(CCCOc1ccc(F)cc1)Cc1ccccc1 (stereo not drawn)	nt	nt	nt	nt	i	nt
CCNc1ccc2noc3c2c1C(=O)c1ccccc1-3	?	?	?	31.6µM	i	i
CCN(CC)S(=O)(=O)c1ccc(OC)c(NC(=O)c2nn(C)c(=O)c3ccccc23)c1	nt	nt	nt	nt	i	nt
CN(Cc1ccccc1)C(=O)c1cc2ccccc2o1	i	i	i	i	i	i
CCOc1ccc(NC(C(=O)Nc2cccc(C(C)=O)c2)c2ccccc2)cc1 (stereo not drawn)	i	?	44.7µM	39.8µM	i	i
C=CCOc1ccc(Br)cc1/C=C1/SC(=Nc2ccc(C(=O)O)cc2)NC1=O	i	?	20µM	45µM	?	i
O=C(c1ccccc1)N1CCCCC1c1nc(-c2cccnn2)no1 (stereo not drawn)	nt	nt	nt	nt	i	nt
O=C(NNC(=S)NC(=O)c1cccc([N+](=O)[O-])c1)c1ccc(O)cc1	i	i	20µM	i	i	?
Cc1coc(C)c1C(=O)CC1(O)C(=O)N(CCc2ccccc2)c2ccccc21 (stereo not drawn)	i	i	?	?	39.8µM	?
CC1CCN(C(=O)Cn2cc(SCC(=O)NCC3CCCO3)c3ccccc32)CC1 (stereo not drawn)	i	i	i	i	i	i
COC(=O)c1[nH]c(C)c(/C(O)=C2\C(=O)C(=O)N(CCN(C)C)C2c2cc(OC)ccc2OC)c1C (stereo not drawn)	i	?	50.1µM	i	i	i
COc1ccc(Cc2n[nH]c(=S)n2-c2ccc3c(c2)OCCO3)cc1	i	6.3µM	8.9µM	i	?	i
C[N+]1(CCn2ccc3ccccc32)CCCCC1	i	25.1µM	50.1µM	i	?	i
CC(C)C1CN(C(=O)CN(C)C2CCNCC2)CCC(=O)N1CC1CC1 (stereo not drawn)	nt	nt	nt	nt	i	nt
COc1ccc(OCC(O)CN2CCCCCC2)cc1 (stereo not drawn)	?	4µM	8.9µM	50µM	?	i
Cc1cc(NC(=O)COc2ccccc2C)ccc1NC(=O)c1ccco1	i	i	i	i	i	i
O=c1[nH]cc(S(=O)(=O)Nc2ccc3c(c2)OCO3)c(=O)[nH]1	i	i	50µM	i	?	nt
CCCCn1c(=O)n(CC(=O)Nc2cc(C)on2)c(=O)c2c1ncn2Cc1ccccc1	nt	nt	nt	nt	i	nt
COc1ccc(C2/C(=C(/O)c3ccc(C)cc3)C(=O)C(=O)N2c2ccccn2)cc1OC (stereo not drawn)	i	i	?	?	i	i
COc1ccc(C(=O)Nc2c(O)ccc3ccccc23)cc1	?	79µM	nt	nt	?	nt
COc1ccc(-n2ncc3c(N4CCN(c5cccc(C)c5)C(C)C4)ncnc32)cc1 (stereo not drawn)	i	i	i	i	i	nt
